Among all 310,000 compounds or so, about 14,000 (4.5%) showed an effect of 50% or more. Effects have a minus sign here. The entries come from a sample that favours strong results as a whole.
Each molecule was assayed against human ether-à-go-go-related gene (hERG) potassium channel (human, UniProt Q12809) (assay: primary screen, population patch clamp on CHO cells stably expressing hERG; higher = less effect of the substance).
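Note: peak tail current of the secondary pulse compared with the same well before compound.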

Sequence of human ether-à-go-go-related gene (hERG) potassium channel (Q12809 whole entry, looked up): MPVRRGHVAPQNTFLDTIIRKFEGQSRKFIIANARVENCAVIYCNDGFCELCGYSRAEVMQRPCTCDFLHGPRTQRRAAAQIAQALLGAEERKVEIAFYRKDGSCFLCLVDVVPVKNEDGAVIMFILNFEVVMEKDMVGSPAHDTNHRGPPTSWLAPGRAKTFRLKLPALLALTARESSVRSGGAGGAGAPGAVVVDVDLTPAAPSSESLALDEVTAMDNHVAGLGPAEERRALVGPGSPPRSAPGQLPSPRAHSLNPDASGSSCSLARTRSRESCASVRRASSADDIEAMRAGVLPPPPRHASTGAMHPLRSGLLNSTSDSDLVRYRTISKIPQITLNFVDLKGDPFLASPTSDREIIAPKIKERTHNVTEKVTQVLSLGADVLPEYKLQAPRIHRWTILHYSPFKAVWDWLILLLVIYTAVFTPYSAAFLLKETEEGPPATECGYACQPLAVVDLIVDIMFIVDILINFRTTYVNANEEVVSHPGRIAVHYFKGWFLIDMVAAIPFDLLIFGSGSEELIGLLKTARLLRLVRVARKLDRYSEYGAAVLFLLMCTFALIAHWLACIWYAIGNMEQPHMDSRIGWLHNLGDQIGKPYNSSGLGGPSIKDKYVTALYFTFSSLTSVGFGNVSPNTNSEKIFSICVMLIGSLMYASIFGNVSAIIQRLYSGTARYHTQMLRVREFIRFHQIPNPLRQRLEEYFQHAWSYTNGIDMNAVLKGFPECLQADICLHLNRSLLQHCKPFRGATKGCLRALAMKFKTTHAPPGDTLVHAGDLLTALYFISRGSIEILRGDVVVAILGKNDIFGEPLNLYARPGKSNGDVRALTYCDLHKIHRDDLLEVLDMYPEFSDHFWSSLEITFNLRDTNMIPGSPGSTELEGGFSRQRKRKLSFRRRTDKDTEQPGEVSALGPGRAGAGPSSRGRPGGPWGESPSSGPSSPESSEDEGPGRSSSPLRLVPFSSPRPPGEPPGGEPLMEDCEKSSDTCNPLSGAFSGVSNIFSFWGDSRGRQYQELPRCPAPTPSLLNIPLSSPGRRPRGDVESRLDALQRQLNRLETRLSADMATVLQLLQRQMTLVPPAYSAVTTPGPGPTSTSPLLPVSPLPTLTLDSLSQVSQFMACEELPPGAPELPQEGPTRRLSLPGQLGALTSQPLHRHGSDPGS

SMILES	hERG current change (%, negative = inhibition) at 10uM [%]
CN1CCN(NC(=O)c2ccc(Cl)cc2Cl)CC1	0.116
CC(NC(=O)C1CC1)C(c1cccs1)N1CCN(c2ccccc2)CC1 (centres unmarked)	-0.284
CC1CCN(CCCNC(=O)c2ccc3c(Cl)c4c(nc3c2)CCCC4)CC1	-40.9
CC(CN1CCCCC1)OC(=O)C(C)(c1ccccc1)c1ccccc1.Cl (centres unmarked)	-52.3
O=C(Nc1c2c(nn1-c1ccc(Cl)cc1)CS(=O)(=O)C2)C1CC1	-26.8
O=C1c2ccccc2C(=O)c2c1cccc2N1CCCC1	-14.3
Cc1ccc(C(=O)OCC(=O)Nc2cc(S(C)(=O)=O)ccc2Cl)cc1S(=O)(=O)N1CCCCC1	-26.9
Cc1ncc(CN2CCN(C3CCCC3)C(CCO)C2)s1 (centres unmarked)	27.6
CCCc1cc(=O)oc2cc(C)cc(OCC(=O)NCc3ccncc3)c12	-69.5
CC(Oc1ccc(Br)cc1)C(=O)O/N=C(\N)c1ccncc1 (centres unmarked)	5.16
Cn1nc(C(=O)N2CCN(c3ccccc3)CC2)c2c1-c1ccccc1S(=O)(=O)C2	-40.9
Cc1c2c(nc3ccccc13)CC(C)(C)CC2=O.Cl	0.994
CN1CCc2nc(SCC(=O)Nc3ccc(OC(F)(F)F)cc3)c(C#N)c(-c3cccs3)c2C1	-12.8
CCC(=O)N1CCN(CCN=CC2=C(O)CC(c3ccc(OC)cc3)CC2=O)CC1 (centres unmarked)	5.11
O=c1cc(-c2ccccc2)oc2ccc(O)cc12	-9.74
Cc1ccc2c(CN3CCN(Cc4ccccc4)CC3)cc(=O)oc2c1	-78.9
O=c1nc2ccccc2c2n1CC(CN1CCN(Cc3ccccc3)CC1)N2 (centres unmarked)	-66.1
Cc1cc(C)c2cc(CN(CCN(C)C)C(=O)Nc3ccccc3Cl)c(=O)[nH]c2c1	-55.3
COc1ccc(-c2csc(CCn3nc(C)cc3C)n2)cc1	4.1
Clc1ccc(Cn2ncc3c(NCc4ccccc4)ncnc32)cc1	-1.94
Cn1c(=O)n(CC(N)=O)c(=O)c2c1nc1n2CCCN1Cc1ccccc1	14.8
NC(=S)Cc1ccc(Cl)cc1Cl	18.8
Cc1ccc(OCC(=O)N2CCN(S(=O)(=O)c3ccc(Cl)cc3)CC2)c([N+](=O)[O-])n1	-48.8
Cc1ccc2nc(SCC(=O)Nc3cccc([N+](=O)[O-])c3)[nH]c2c1	-11.7

SMILES	hERG current change (%, negative = inhibition) at 10uM [%]
O=C(COc1ccc(F)cc1)Nc1ccc(-n2cnnn2)cc1	-49.5
Cc1noc(C(=O)Nc2ccc(F)c(Cl)c2)c1Cl	8.86
CN(C)C(=O)/C(=C\c1ccc(-c2cccc([N+](=O)[O-])c2)o1)NC(=O)c1ccccc1	-47.9
CCCC(=O)Nc1nc2c(c(=O)[nH]1)CCCC2	10.2
Cl.O=C(CN1CCN(C2CCCCC2)CC1)Nc1ccc(Br)cc1	-70
CCOc1ccc(C(=O)NCC(=O)NCC(c2ccc(OC)cc2)N2CCCC2)cc1 (centres unmarked)	-4.71
O=C(C1CCN(C2CCN(Cc3ccc4c(c3)CCO4)CC2)CC1)N1CCOCC1	-26.6
Cc1cccc(NS(=O)(=O)c2cccc(C(=O)NCc3ccccc3CN3CCOCC3)c2)c1	-26
Cc1nc(-c2ccc(Cl)cc2)sc1C1(C)CC(c2ccc(OC(F)(F)F)cc2)=NO1 (centres unmarked)	10.3
O=C(N/N=C/c1cccnc1)c1cc2ccccc2cc1O	5.26
CCc1sc(-c2c(C#N)c(N)nc3c2CCCCCC3)cc1[N+](=O)[O-]	14
CCOC(=O)CSc1nnc(NC(=O)NC(C)C)s1	5.74
CCCC(c1nnnn1CCc1ccccc1)N1CCN(C2CCCC2)CC1 (centres unmarked)	-48.9
CCCCn1nc(C(=O)N[C@@H](CCSC)c2nc3ccccc3[nH]2)c2ccccc2c1=O	-28.7
CCOc1ccc(CN(C)C(=O)NNC(=O)c2ccc(C)cc2)cc1OC	16.8
CCCCC[C@H]1CN(CCc2ccccc2)C(=O)[C@@H]1CC(=O)NCc1ccc(OC)cc1	-61.8
COCCNC(=O)CN(c1ccc(OC)c(OC)c1)S(=O)(=O)c1ccc(C)cc1	-8.68
COc1cc(C)ccc1OCCCCN1CC(C)OC(C)C1.O=C(O)C(=O)O (centres unmarked)	-9.65
Cc1ccc2cc(CN(CCN(C)C)C(=S)Nc3ccccc3)c(=O)[nH]c2c1C	-49.9
CC(=O)c1cc(-c2ccccc2)n(CCC(=O)NC2CCCC2)c1C	0.876
Cc1ccc(S(=O)(=O)CCC(=O)OCC(=O)c2c(N)n(CC(C)C)c(=O)n(C)c2=O)cc1	-27.9
COc1cc(/C=N/NC(=O)c2ccncc2)ccc1OCCN1CCCCC1	-3.37
CCC1=NN2C(=N)/C(=C\c3cccn3-c3ccc(C)c(C)c3)C(=O)N=C2S1	-6.32
CCOC(=O)c1c(-c2ccc(C)s2)csc1N	7.8

SMILES	hERG current change (%, negative = inhibition) at 10uM [%]
O=C(Nc1cc([N+](=O)[O-])ccc1N1CCCC1)c1cccs1	-65.4
CC(=O)Nc1nc(C)c(Oc2ccc(Cl)cc2Cl)c(=O)[nH]1	10.5
O=C(NCc1ccccc1CN1CCCC1)c1ccc(OCc2cscn2)cc1	-30
CCOC(=O)C1=C(O)CSC1=Nc1ccc(C)cc1	-4.86
CCOC(=O)c1ccc(NC(=S)NC2CCCC2)cc1	-7.86
CN1CCc2nc(N)c(C#N)c(-c3ccccc3)c2C1	-7.5
CCc1nc(NCCCn2ccnc2)c2oc3ccccc3c2n1.Cl	-56.1
COC(=O)CSc1nc2c(c(=O)[nH]c(=O)n2C)n1CCC(C)C	-3.93
OCCC1CN(Cc2ccccc2-c2ccco2)CCN1C1CCCC1 (centres unmarked)	-63.8
Cc1cccc(CN2CCN(CC(=O)NCCCN3CCN(c4ccc(F)cc4)CC3)C2=O)c1	-69.8
CN(CCc1ccccn1)C(=O)Nc1ccc(C(C)(C)C)cc1	-19.3
CC1CCCCC1NC(=O)Cn1c(=O)oc2cc(S(=O)(=O)N3CCCC3)ccc21 (centres unmarked)	18.8
Cc1cc(C)cc(NC(=S)N2CCN(c3ccccn3)CC2)c1	-1.07
O=C(CN1CCC(n2nnc3cc(C(F)(F)F)ccc32)CC1)NNC(=O)c1ccco1	-24.6
CCN(CC)S(=O)(=O)c1cc(NC(=O)Cc2n[nH]c(=O)c3ccccc23)ccc1C	-21.2
CSc1nncc(-c2ccc(F)c(F)c2)n1	10.8
COc1ccccc1OCc1nc(C#N)c(NCCCn2ccnc2)o1	6.7
NC(=O)CC(NC(=O)Cc1ccc(Br)cc1)c1ccc(N2CCc3ccccc3C2)c([N+](=O)[O-])c1 (centres unmarked)	-2.08
Cc1ccc(N2CC(C(=O)N3CCC(C(=O)NC(C)(C)C)CC3)CC2=O)cc1 (centres unmarked)	20.2
CC(=O)Nc1ccccc1NC(=O)C/C(C)=N/NC(=O)C(=O)N1CCCCC1	-13.3
Cc1onc(-c2ccccc2)c1C(=O)OCCOc1ccc([N+](=O)[O-])cc1[N+](=O)[O-]	-17.9
O=C(Nc1ccccc1F)c1ccc2c(c1)OCO2	15.7
OCCC1CN(CC(c2ccccc2)c2ccccc2)CCN1C1CCCC1 (centres unmarked)	-71.2
O=C(COc1ccc(/C=C\[N+](=O)[O-])cc1)N1CCOCC1	-17.7

SMILES	hERG current change (%, negative = inhibition) at 10uM [%]
COc1ccc(N2CCN(Cc3nc4ccccc4n3C)CC2)cc1	-18.2
Cc1ccc2nc(-c3ccc(N4C(=NC(=O)CCC(=O)O)SC5CS(=O)(=O)CC54)cc3)sc2c1 (centres unmarked)	-19.3
CC(CCc1ccccc1)NC(=O)CN1CCN(Cc2ccccc2)C1=O (centres unmarked)	-18.2
CCOC(=O)CC1ON(C)C(=O)N1c1ccc([N+](=O)[O-])cc1 (centres unmarked)	-6.46
O=C(CN1CCN(c2ccccc2)CC1)c1c[nH]c2ccccc12	-0.617
Cc1cc(C)c2c(SC(C)C)nc(N)nc2n1	-4.12
COc1ccc(S(=O)(=O)N2CCN(Cc3ccccc3)CC2)cc1	-19.5
Cc1ccccc1NC(=O)CSc1nnnn1C	6.94
CC12CCC(C(=O)N3CCCCCC3)(OC1=O)C2(C)C (centres unmarked)	13.1
COc1ccc(OC)c(NC(=O)CS(=O)(=O)Cc2nc(-c3ccccc3C)oc2C)c1	7.66
CCn1c(SCC(=O)Nc2cc(C)on2)nnc1-c1ccccc1	-3.05
COc1ccc(NC(=O)CSc2nc3c(c(-c4cccs4)c2C#N)CN(C)CC3)cc1OC	1.65
COc1ccc(OC)c(C2CC(=O)c3c([nH]c(C(=O)OCC4CCCO4)c3C)C2)c1 (centres unmarked)	3.54
Cc1ccc2cc(CN(CCN(C)C)C(=O)Nc3ccc(Cl)cc3)c(=O)[nH]c2c1	-70.5
CC(C)CCC(CCNCc1ccccn1)c1ccc(Cl)cc1 (centres unmarked)	-80.4
COc1cc(OC)c(OC)cc1CN1CCN(c2ccc(F)cc2)CC1	-68.5
CCN1CCN(C(=O)c2ccc(OC)c(S(=O)(=O)Nc3ccc(C)cc3)c2)CC1	-18.4
COc1ccccc1OC(=O)c1ccc(SC)cc1OC	-24
O=[N+]([O-])c1ccc(Cc2ccncc2)cc1	-26.9
O=C(c1ccccc1)c1cc([N+](=O)[O-])ccc1N1CCOCC1	-30.7
CCN(CC)CCNC(C(=O)Nc1cc(C(F)(F)F)ccc1Cl)c1ccccc1 (centres unmarked)	-76.4
Cc1ccc(NC(=O)CN(C)C(=O)CSc2nc3ccccc3c(=O)n2Cc2ccco2)cc1	-71.1
N#CCSc1nnc(C2CCCCC2)n1Cc1ccccc1	-11.6
